# Calls of active or inactive are those of the source. The calls were made as follows: active = hit-call score of the fitted dose curve at least 0.9, where 1 is the maximum; inactive = score below 0.9.
# Target: rat Glutamate (Kainate, Non-Selective), conducted at France lab site, Grik1 (gene 29559) (UniProt P22756)
# Test: ERF_FR_LGIC_rGRIK1: Eurofins (ERF) Ion Channel [3H] Kainic acid Binding LeadHunter Assay for rat Glutamate (Kainate, Non-Selective), conducted at France lab site
# Method: ERF_FR_LGIC_rGRIK1 is a biochemical, single-readout assay that uses extracted gene-proteins in a cell-free assay. Measurements were taken 1 hour after chemical dosing in a 96-well plate. See Glutamate (Kianate, Non-Selective) Rat Ion Channel [3H]- Kainic acid Binding Assay, Cerep.ERF_FR_LGIC_rGRIK1 is an assay component calculated from the ERF_FR_LGIC_rGRIK1 assay. It is designed to measure radioligand binding using a type of binding reporter as detected by scintillation counting with radiometry technology.Data from the assay component ERF_FR_LGIC_rGRIK1 was analyzed at the assay endpoint, ERF_FR_LGIC_rGRIK1, in the positive analysis fitting direction relative to DMSO as the negative control and baseline of activity. Using a type of binding reporter, loss-of-signal activity can be used to understand changes in binding as they relate to gene GRIK1. To generalize the intended target to other relatable targets, this assay endpoint is annotated to the ion channel intended target family, where the subfamily is ligand-gated (glutamate, Ionotropic).
# Glutamate kainite receptor containing membranes are prepared from brain cortices from male Wistar rats in Tris-HCl buffer pH 7.4. A 10 mg aliquot is incubated with 5 nM [3H]Kainic acid for 60 minutes at 4C. […] Membranes are filtered and washed, the filters are then counted to determine [3H]Kainic acid specifically bound.
# Chain of rat Glutamate (Kainate, Non-Selective), conducted at France lab site, Grik1 (gene 29559) (P22756 whole entry, looked up): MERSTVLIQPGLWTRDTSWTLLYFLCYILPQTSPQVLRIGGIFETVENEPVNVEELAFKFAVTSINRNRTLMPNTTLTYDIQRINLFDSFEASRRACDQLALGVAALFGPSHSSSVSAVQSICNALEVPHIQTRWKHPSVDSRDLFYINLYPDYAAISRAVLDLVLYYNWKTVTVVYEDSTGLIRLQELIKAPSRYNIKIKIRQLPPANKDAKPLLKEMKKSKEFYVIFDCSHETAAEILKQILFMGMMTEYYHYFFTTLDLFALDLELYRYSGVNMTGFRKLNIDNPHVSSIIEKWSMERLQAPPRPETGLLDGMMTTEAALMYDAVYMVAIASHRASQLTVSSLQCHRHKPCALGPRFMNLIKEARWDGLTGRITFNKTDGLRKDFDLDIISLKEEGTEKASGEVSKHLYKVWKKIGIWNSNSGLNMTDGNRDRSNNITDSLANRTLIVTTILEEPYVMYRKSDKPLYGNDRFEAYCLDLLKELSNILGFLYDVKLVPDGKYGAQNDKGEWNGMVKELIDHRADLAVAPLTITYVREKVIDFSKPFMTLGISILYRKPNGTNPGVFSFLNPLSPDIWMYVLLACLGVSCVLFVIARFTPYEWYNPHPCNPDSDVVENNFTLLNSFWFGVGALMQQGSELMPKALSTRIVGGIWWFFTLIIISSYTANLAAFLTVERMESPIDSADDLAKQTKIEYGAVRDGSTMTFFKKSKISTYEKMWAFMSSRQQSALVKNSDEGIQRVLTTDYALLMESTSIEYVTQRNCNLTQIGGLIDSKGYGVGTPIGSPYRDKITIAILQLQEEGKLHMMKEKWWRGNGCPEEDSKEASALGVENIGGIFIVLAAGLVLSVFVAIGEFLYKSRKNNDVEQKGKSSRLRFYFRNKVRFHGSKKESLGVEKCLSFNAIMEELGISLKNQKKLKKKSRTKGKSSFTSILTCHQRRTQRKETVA
row,SMILES,AC50
1,O=C(/C=C/c1ccc(O)cc1)CC(=O)/C=C/c1ccc(O)cc1,2.87 µM (active)

# — PubChem BioAssay AID2284189 (EPA ToxCast)
